Assay outcomes (PubChem BioAssay)
TEAD-YAP block – TEAD-YAP interaction inhibition; HEK-TIYL cells, TEAD-Gal4/YAP UAS-luciferase luminescence; 640,000 tested, 1.4% active; inhibition, % at 9.12 µM; in the data active = inhibition above about 32%;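 note: 0% = median of test compound wells and 100% = reference inhibitor wells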
MITF inh – blocks human microphthalmia-associated transcription factor; AlphaScreen MITF homodimerization, bead proximity signal; AID 1259374; 650,000 tested, 0.91% active; inhibition, % at 2.6 µM; in the data active = inhibition above about 50%;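 note: 0% = vehicle wells with protein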
Target sequence (O75030 whole entry, looked up): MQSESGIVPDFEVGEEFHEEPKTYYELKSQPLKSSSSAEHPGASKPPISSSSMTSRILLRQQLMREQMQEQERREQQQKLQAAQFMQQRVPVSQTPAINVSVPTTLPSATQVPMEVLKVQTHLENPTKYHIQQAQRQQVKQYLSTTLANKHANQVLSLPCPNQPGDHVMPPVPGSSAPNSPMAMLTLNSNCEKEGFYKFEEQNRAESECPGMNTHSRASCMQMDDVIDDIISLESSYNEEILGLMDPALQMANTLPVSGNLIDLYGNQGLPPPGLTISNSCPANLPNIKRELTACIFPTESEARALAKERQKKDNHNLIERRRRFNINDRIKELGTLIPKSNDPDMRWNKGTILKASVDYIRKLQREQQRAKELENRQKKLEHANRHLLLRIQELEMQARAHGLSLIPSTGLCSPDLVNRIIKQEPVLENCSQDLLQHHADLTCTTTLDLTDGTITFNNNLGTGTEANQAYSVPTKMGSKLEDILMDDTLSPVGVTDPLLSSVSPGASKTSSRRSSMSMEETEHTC
FBW7 activator – activators of human E3 ligase FBW7 | normalized activity (activation), % at 26.1 µM | 650,000 tested, 0.13% active | AlphaScreen FBW7–phospho-cyclin E peptide binding, activator screen | AID 1259310; in the data active = normalized activity above about 1.9%;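 note: purified mutant Fbw7 with reduced substrate affinity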
GPR151 ag – human GPR151 activation. Q8TDV0. PathHunter beta-arrestin GPR151 cells, luminescence. activation, % at 11.2 µM. 650,000 tested, 1% active. AID 1508602; in the data active = activation above about 4.9%;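 note: 0% = median of compound wells and 100% = cells with positive control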
MITF confirm – human MITF inhibition, confirmation; shares compounds with MITF inh; AlphaScreen MITF homodimerization, biotin/His-MITF beads; inhibition, % at 2.6 µM; 4,700 tested, 16% active;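 active = inhibition above a cutoff derived from the DMSO control wells, cut at about 28% in these data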;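 note: 0% = MITF dimer wells with DMSO only; inhibitors lower the bead chemiluminescence by keeping MITF from dimerizing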
AS interf DR – counter-screen: compounds optically interfering with AlphaScreen. shares compounds with MITF inh. AID 1259373. AlphaScreen optical interference counterscreen, cell-free. IC50, µM. 480 tested, 6% active; call rule not given here
AS interf ctr – counter-screen: compounds optically interfering with AlphaScreen; shares compounds with MITF inh; LysRS AlphaScreen counterscreen, signal interference, triplicate; inhibition, % at 2.6 µM; 4,700 tested, 7.6% active;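 active = inhibition above a cutoff derived from the DMSO control wells, cut at about 30% in these data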
Active calls of the source: *. Only some compounds are listed: those with a hit (about 3.5% of all), similar ones and a draw of the others.

Screening Cc1cccc(C)c1NC(=O)C(Cc1c[nH]c2ccccc12)NC(=O)OC(C)(C)C (stereo not drawn) returned TEAD-YAP block -1, MITF inh 63*, FBW7 activator 0, GPR151 ag 1, MITF confirm 9 and AS interf ctr 11.
`COc1ccc(CN2CCN(Cc3ccc(SC)cc3)CC2)cc1OCc1ccccc1` gave TEAD-YAP block 18, MITF inh 55*, FBW7 activator 0, GPR151 ag 0, MITF confirm 3 and AS interf ctr 11.
`Cn1c(C(=O)N2CCC(C(=O)N3CCN(C4CCCCC4)CC3)CC2)cc2sccc21` gave TEAD-YAP block -2, MITF inh 0, FBW7 activator 0 and GPR151 ag -1.
Screening Cc1cccc(NCc2cccc([N+](=O)[O-])c2)c1 returned TEAD-YAP block -3, MITF inh 69*, FBW7 activator 0, GPR151 ag 0, MITF confirm -4 and AS interf ctr -4.
O=C(c1ccco1)N1CCOc2ccc(C(O)C3CCCCC3)cc2C1 (stereo not drawn) was read as TEAD-YAP block 12, MITF inh 8, FBW7 activator 1 and GPR151 ag -1.
Cc1cc(N2CCOCC2)nc2ccc(N)cc12 was read as TEAD-YAP block -62, MITF inh 16, FBW7 activator 0 and GPR151 ag -1.
For CCCc1nc2ccccc2n1CC(O)COc1ccc([N+](=O)[O-])cc1 (stereo not drawn) the results were TEAD-YAP block 1, MITF inh 3, FBW7 activator 0 and GPR151 ag 3.
Screening OCCN(Cc1ccccc1)Cc1ccccc1F returned TEAD-YAP block 6, MITF inh 61*, FBW7 activator 1, GPR151 ag -1, MITF confirm -3 and AS interf ctr -9.
`COc1ccc(CN2CCN(C)CC2)cc1OCc1ccccc1` gave TEAD-YAP block -14, MITF inh 8, FBW7 activator 0 and GPR151 ag 0.
For Clc1cc(Br)ccc1OCCN1CCNCC1 the results were TEAD-YAP block -9, MITF inh 57*, FBW7 activator 0, GPR151 ag 0, MITF confirm -158 and AS interf ctr -3.
For O=C(NCc1ccccc1)N1CCN2C(=O)[C@@H]3CSCN3C(=O)[C@H]2C1 the results were TEAD-YAP block 2, MITF inh 75*, FBW7 activator 0, GPR151 ag -1, MITF confirm 75*, AS interf DR >6.5 and AS interf ctr -5.
CCOc1ccc(CN2CCC(N3CCCC(C)C3)CC2)cc1 (stereo not drawn) was read as TEAD-YAP block -3, MITF inh 53*, FBW7 activator 0, GPR151 ag 0, MITF confirm 1 and AS interf ctr 0.
`Oc1c(CN2CCN(c3cccc(Cl)c3)CC2)cc(Cl)c2cccnc12` gave TEAD-YAP block 7, MITF inh 8, FBW7 activator -1 and GPR151 ag 0.
Screening COc1ccc(/C=N/Nc2cc(-n3cc(C)cn3)ncn2)c(OC)c1 returned TEAD-YAP block -3, MITF inh -6, FBW7 activator 0 and GPR151 ag -1.
For O=C(c1ccccc1F)N1CCN(Cc2ccncc2)CC1 the results were TEAD-YAP block 8, MITF inh 73*, FBW7 activator 0, GPR151 ag 1, MITF confirm -13 and AS interf ctr -3.
`COc1ccc(OC)c(CN2CCN(Cc3ccc(C(F)(F)F)cc3)CC2)c1` gave TEAD-YAP block -5, MITF inh 78*, FBW7 activator 0, GPR151 ag 0, MITF confirm 10 and AS interf ctr 21.
`CNC(=O)COc1cc(-c2cn[nH]c2)ccc1NC(=O)C1COc2ccc(OC)cc2C1` (stereo not drawn) gave TEAD-YAP block -1, MITF inh 66*, FBW7 activator 1, GPR151 ag 1, MITF confirm 52*, AS interf DR >6.5 and AS interf ctr 20.
For O=C1CC(=O)N(Cc2ccco2)C(=S)N1 the results were TEAD-YAP block -5, MITF inh 70*, FBW7 activator -1, GPR151 ag 0, MITF confirm -11 and AS interf ctr 62*.
For CC(C)c1cccc(C(C)C)c1NC(=O)CNCCO the results were TEAD-YAP block -1, MITF inh 53*, FBW7 activator 0, GPR151 ag 0, MITF confirm 4 and AS interf ctr 4.
COc1cc2nc(NCc3ccc4c(c3)OCO4)nc(NCCN3CCOCC3)c2cc1OC was read as TEAD-YAP block -10, MITF inh -6, FBW7 activator 0 and GPR151 ag -1.
Screening OC(COc1ccccc1)CN1CCc2nc3ccncc3cc2C1 (stereo not drawn) returned TEAD-YAP block 2, MITF inh 12, FBW7 activator 0 and GPR151 ag 2.
`O=C(CNC1CCCCC1)NC(c1ccccc1)c1ccccc1` gave TEAD-YAP block -1, MITF inh 52*, FBW7 activator 0, GPR151 ag 1, MITF confirm 12 and AS interf ctr 9.
COc1cc(CN2CCN(Cc3ccco3)CC2)cc(OC)c1OC was read as TEAD-YAP block 4, MITF inh 71*, FBW7 activator 0, GPR151 ag -1, MITF confirm -16 and AS interf ctr 1.
CCOCCCNC(=O)CN1CC(=O)N2CCCC2C1=O (stereo not drawn) was read as TEAD-YAP block 1, MITF inh 13, FBW7 activator 1 and GPR151 ag -3.
`O=C(/C=N/OCC(=O)N1CCOCC1)Nc1ccc([N+](=O)[O-])cc1` gave TEAD-YAP block -1, MITF inh -10, FBW7 activator 0 and GPR151 ag 0.
Screening Cc1ccc(C)n1C(Cc1c[nH]c2ccccc12)C(=O)O (stereo not drawn) returned TEAD-YAP block -6, MITF inh 87*, FBW7 activator -1, GPR151 ag -1, MITF confirm 73*, AS interf DR >6.5 and AS interf ctr 14.
For O=C(c1ccncc1)N1CCN(Cc2cccc3ccccc23)CC1 the results were TEAD-YAP block -5, MITF inh 67*, FBW7 activator 0, GPR151 ag 0, MITF confirm -3 and AS interf ctr 4.
For O=C(O)CCC(=O)N(C1CC1)C1CCN(CCc2ccccc2)CC1 the results were TEAD-YAP block 0, MITF inh 6, FBW7 activator 0 and GPR151 ag 0.
Screening Cc1c(C#N)c(O)n(CCCO)c(=O)c1N=Nc1c(C)n(C)n(-c2ccccc2)c1=O returned TEAD-YAP block 15, MITF inh 84*, FBW7 activator -1, GPR151 ag 1, MITF confirm 23 and AS interf ctr 100*.
`Cc1[nH]c(=O)[nH]c1C(=O)CCCCC(=O)OCC(=O)Nc1ccc(S(N)(=O)=O)cc1` gave TEAD-YAP block 19, MITF inh 95*, FBW7 activator -1, GPR151 ag 2, MITF confirm 101* and AS interf ctr 75*.
Screening O=[N+]([O-])c1ccccc1S(=O)(=O)N1CCN(C2CCN(Cc3ccccc3)CC2)CC1 returned TEAD-YAP block -5, MITF inh 74*, FBW7 activator 0, GPR151 ag 1, MITF confirm 6 and AS interf ctr 15.
Screening Cc1ccc2nc3ccc(N4CCCC4)nn3c(=O)c2c1 returned TEAD-YAP block -60, MITF inh 1, FBW7 activator 0 and GPR151 ag 0.
